Results as given in PubChem BioAssay AID504834 (National Center for Advancing Translational Sciences (NCATS), 2011).
Among all 320,000 compounds or so, about 22,000 (6.9%) were called active. Entries that show only a call come without a potency. Another 27% or so got no clear call; they are omitted. The sample holds actives, similar compounds and a random draw of the others, so the mix is not that of the screen. Calls follow the shape of the dose curve; as a rule, active = well fitted inhibition curve with a large enough effect; inconclusive = small, poorly fitted or top-dose-only effect, or another doubt; inactive = no such curve, though single readings can be large or run the other way.

test: Primary qHTS for delayed death inhibitors of the malarial parasite plastid, 96 hour incubation; conditions: P. falciparum luciferase reporter growth; series mostly up to 28.7 µM
Summary of the method: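 Two parasite generations (96 h, 37 C, 5% CO2) of compound exposure in infected erythrocytes (0.05% parasitemia, 2% hematocrit). Luciferase-reporter P. falciparum; decreased luminescence indicates inhibited growth, aimed at apicoplast-acting delayed death.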
Potency is read from the fitted curve at half-maximal effect.

SMILES	Potency
C/C(=N\NC(=O)c1cc(-c2ccc(O)cc2)nc2ccccc12)c1cccnc1	9.28 µM (active)
CCN1CCN(C(=O)Cn2nc(C)n3c(cc4c(OC)cccc43)c2=O)CC1	inactive
CC(=O)c1c(C)[nH]c(C(=O)COC(=O)CCOc2ccc(C)cc2)c1C	inactive
CC(C)(O)C(=O)NN(C(=O)c1ccccc1)c1cccc(Br)c1	inactive
N#Cc1ccc(C(=O)OCC(=O)NC(=O)NC2CCCCC2)cc1	inactive
CCOc1ccc(/C=C(/NC(=O)c2ccccc2)C(=O)NCCC(=O)O)cc1	inactive
O=C(NC(=S)Nc1ccc(Cl)cc1Cl)C1CC1	inactive
O=C(CN1CCCCC1)Nc1ccccc1C(=O)NC1CC1	inactive
COC(=O)c1c(C)oc(C)c1S(=O)(=O)Nc1ccc(C(C)C)cc1	inactive
COc1ccc(-c2cc(C(=O)N3CCN(c4ccc(F)cc4)CC3)no2)cc1	inactive
Cc1cc(-c2nnc(SCC(=O)Nc3ccc(S(N)(=O)=O)cc3)n2N)n[nH]1	inactive
COc1ccc(NC(=O)c2cc(-c3ccc(C)cc3)on2)cc1	inactive
CC1Cc2cc(/C(O)=C3\C(=O)C(=O)N(Cc4cccnc4)C3c3ccccc3F)ccc2O1 (stereo not drawn)	inactive
Cc1cnc(NC(=O)CSc2c(Cl)cccc2Cl)s1	10.4 µM (active)
CCC(C)[C@H]1COCCS(=O)(=O)N1Cc1ccc(C)cc1 (stereo partly drawn)	inactive
O=S(=O)(c1ccc(-c2ccno2)s1)N1CCCCC1	inactive
C=CCN1C2CCCC1CC(NC(=S)Nc1cccc(OC)c1)C2 (stereo not drawn)	inactive
CCOc1cc(/C=N/NC(=O)OC)ccc1OCCSc1ccc(Cl)cc1	10.4 µM (active)
COc1cccc(-n2nc(C(=O)N3CCN(Cc4ccccc4)CC3)c3ccccc3c2=O)c1	5.22 µM (active)
COc1ccc(C2=NOC(Cn3nc(C(=O)NCc4ccc5c(c4)OCO5)cc3-c3ccccc3)C2)cc1 (stereo not drawn)	10.4 µM (active)
CCOc1ccc(-c2nc(N)ncc2-c2ccccc2OC)c(O)c1	inactive
O=C(Nc1ccccc1-c1ccccc1)c1ccccc1[N+](=O)[O-]	inactive
COCCCNC(=O)C1CC(=O)N(CCc2ccc(F)cc2)C1 (stereo not drawn)	inactive
Cc1cccnc1NC(=O)c1cccc(S(=O)(=O)N2CCN(c3ccc(F)cc3)CC2)c1	inactive
CCN(Cc1ccncc1)C(=O)CCc1ccccc1	13.1 µM (active)
O=C(Cc1ccccc1Cl)N1CCN(c2ccccn2)CC1	inactive

SMILES	Potency
O=C(c1cc2cc(F)ccc2[nH]1)N1CCN(c2ccc(F)cc2)CC1	inactive
Cc1ccc2nc(N(CCN(C)C)C(=O)C3=COCCO3)sc2c1	inactive
CC1CC(C)CN(S(=O)(=O)c2ccc(C(=O)NN3CCOCC3)cc2)C1 (stereo not drawn)	inactive
COC(=O)CNC(=O)c1cc(-c2ccncc2)nc2ccccc12	inactive
CN1CCN(CCNC(=O)Nc2ccccc2[N+](=O)[O-])CC1	8.28 µM (active)
Cc1cccc(OCC(=O)NCCNC(=O)c2cccnc2)c1	inactive
Cc1ccc(-c2nc(CS(=O)CC(=O)N3CCN(c4ncccn4)CC3)c(C)o2)cc1 (stereo not drawn)	inactive
COc1ccc(C(=O)NNC(=S)NC(=O)c2ccccc2)cc1	6.57 µM (active)
CCOc1ccc(N(C)Cc2cc(=O)oc3ccc(OC)cc23)cc1	inactive
CCN(CC(=O)Nc1cccc(S(N)(=O)=O)c1)Cc1nc2ccccc2c(=O)[nH]1	inactive
Cc1ccc(-c2nc(CSCC(=O)NC3CCN(Cc4ccccc4)CC3)c(C)o2)cc1	inactive
O=C(NC1CCCCCCC1)c1cccs1	inactive
CO[C@H]1[C@@H]2C=CO[C@@H](O[C@H]3O[C@@H](CO)[C@H](O)[C@@H](O)[C@@H]3O)[C@@H]2[C@@]2(CO)O[C@@H]12	inactive
CCOC(=O)C1=C(CSc2nccn2C)NC(=O)NC1c1ccc(OC)cc1 (stereo not drawn)	13.1 µM (active)
Cc1cccc(OP(=O)(Nc2c(C)n(C)n(-c3ccccc3)c2=O)Oc2cccc(C)c2)c1	inactive
Cc1nn(-c2ccccc2)c(C)c1C(=O)OCC(=O)NC(=O)NC1CCCCC1	inactive
Cc1ccc(C(=O)N2CCN(C3CCCCC3)CC2)s1	inactive
O=S(=O)(NC1CCCCC1N1CCC(O)CC1)c1ccc(Cl)cc1 (stereo not drawn)	inactive
Cc1ccc2nc(SCC(=O)N3CC(C)OC(C)C3)nc(=O)n2c1 (stereo not drawn)	inactive
CC(C)OC(=O)c1ccc(COc2ccc3ccc(=O)oc3c2)o1	inactive
COC(=O)C1=C(C)NC(=O)CC1c1ccccc1OC (stereo not drawn)	inactive
CN(C)S(=O)(=O)c1ccc(NC(=O)N2CCOCC2)cc1	inactive
CNC(=O)COC(=O)c1cc(-c2ccc(OC)cc2)nc2ccccc12	inactive
COc1cccc(N(C(=O)C2COc3ccccc3O2)C(C(=O)NC2CCCCC2)c2ccc(O)cc2)c1 (stereo not drawn)	inactive
CCn1c(CC(=O)Nc2ccc(C)cc2)nnc1SCC(=O)Nc1nc(C)cs1	inactive
COCc1ccc(C(=O)NC2CC(C)(C)Cc3c2cnn3-c2ccc(C)cc2)o1 (stereo not drawn)	inactive

SMILES	Potency
COc1cccc(-c2nc(CS(=O)CC(=O)NCc3ccc(F)cc3)c(C)o2)c1 (stereo not drawn)	inactive
Cc1cc(C)cc(N(CC(=O)N2CC=C(c3ccccc3)CC2)S(=O)(=O)c2c(C)noc2C)c1	6.57 µM (active)
O=S(=O)(c1ccc(Br)c2ccccc12)N1CCOCC1	inactive
CC(C)(C)[Si](OCC[C@@H]1C[C@@]1(C)[C@@H](NP(=O)(c1ccccc1)c1ccccc1)c1ccccc1)(c1ccccc1)c1ccccc1	2.33 µM (active)
O=C1CCCN1C(=O)COc1ccc([N+](=O)[O-])cc1	inactive
COc1ccc(CCNC(=O)CSc2nc(C)nc3c2oc2ccccc23)cc1OC	5.86 µM (active)
CCSc1nc(O)c(C(c2cccc(OC)c2)c2c(O)nc(SCC)[nH]c2=O)c(=O)[nH]1	inactive
Cc1ccccc1-n1c(SCC(=O)NCc2cccs2)nnc1-c1ccncc1	inactive
COc1ccc(NC(=O)c2cc(-c3cc(OC)c(OC)c(OC)c3)nc3ccccc23)c(OC)c1	2.62 µM (active)
O=[N+]([O-])c1ccccc1Nc1ccc(O)cc1	inactive
COc1ccccc1CNC(=O)C1CCN(C(=O)[C@@H]2Cc3ccccc3CN2)CC1	inactive
O=C(NN1C(=O)C2C3C=CC(O3)C2C1=O)c1ccccc1 (stereo not drawn)	11.7 µM (active)
CC(C)(C)c1ccc(S(=O)(=O)N2CCN(C(=O)c3ccc4c(c3)C(=O)N(Cc3ccncc3)C4=O)CC2)cc1	inactive
COc1ccc(S(=O)(=O)NCCc2cc3ccc(C)c(C)c3[nH]c2=O)cc1	8.28 µM (active)
CN(C)Cc1c(C(=O)N/N=C/c2ccccc2OCc2ccc(F)cc2)nnn1-c1nonc1N	inactive
Nc1nonc1-n1nnc(C(=O)N/N=C/C2CCCCC2)c1-c1ccccc1	inactive
O=C(CN1CCC(O)(c2cccc(C(F)(F)F)c2)CC1)NCCc1ccccc1	inactive
Cc1cccc(C)c1NC(=O)CSc1nc2c([nH]1)c(=O)n(C)c(=O)n2C	inactive
COC(=O)C1=C(c2cccc(OCc3ccccc3)c2)C[C@@H]2CC[C@H]1N2C(=O)NNCc1ccccc1	10.4 µM (active)
CC(=O)N/C(=C\c1ccccc1)C(=O)OC(C)C(=O)N(C)c1ccccc1 (stereo not drawn)	inactive
CC(=O)N1c2ccc(S(=O)(=O)N(C)CC(=O)N(C)Cc3ccccc3)cc2CC1C (stereo not drawn)	inactive
COc1cc(OC)c(NS(=O)(=O)c2cn(C)cn2)cc1Cl	inactive
CC(=O)Nc1ccc(N2C(=O)C3C4C=CC(CC4)C3C2=O)cc1 (stereo not drawn)	inactive
Cc1ccc(-c2cn(S(=O)(=O)c3cccc([N+](=O)[O-])c3)nc2N)cc1	6.57 µM (active)
Cc1nc(-c2ccc(F)cc2)c(CC(=O)N(C)CC(=O)Nc2c(C)cccc2C)s1	inactive
O=C(NCc1ccccc1Cl)C1CCC(CNc2c(N3CCCCC3)c(=O)c2=O)CC1 (stereo not drawn)	10.4 µM (active)

SMILES	Potency
COc1ccc(NC(=O)C2C3CCC(O3)C2C(=O)O)cc1OC (stereo not drawn)	inactive
CC1(c2nnc(Cc3ccccc3)o2)CC(c2ccccc2F)=NO1 (stereo not drawn)	inactive
CCOc1ccc(CN2CCN(Cc3c[nH]c4ccccc34)CC2)cc1	inactive
CCc1noc(C)c1C(=O)Oc1ccc(N(C)S(=O)(=O)c2ccc(C)c(C)c2)cc1	inactive
CCC(CC)NC(=O)/C=C/c1cccc([N+](=O)[O-])c1	inactive
COc1ccccc1NC(=O)CN(c1ccccc1OC)S(=O)(=O)c1ccccc1	inactive
COC(=O)c1ccc(OC(=O)c2cnccn2)cc1	inactive
CC(=O)c1ccc(NC(=O)c2cc(-c3cccs3)on2)cc1	inactive
COc1ccc(NC(=O)CSc2nncc(=O)n2N)cc1OC	inactive
COc1ccc(N(C)C(=O)C2CCN(S(=O)(=O)c3cccc4nsnc34)CC2)cc1	inactive
CCC1(c2ccccc2)NC(=O)N(CC(=O)c2ccc3c(c2)OCO3)C1=O (stereo not drawn)	inactive
Cc1ccc(C(=O)N(CC(=O)NC2CCCC2)c2ccc(F)cc2)s1	inactive
O=C(CN1CCC(NC(=O)Nc2ccccc2)CC1)Nc1cccc([N+](=O)[O-])c1	inactive
CCOC(=O)c1c(S(=O)(=O)Nc2cccc(Cl)c2)c(C)n(C)c1C	10.4 µM (active)
CC(=O)Nc1ccc(C(=O)N(C2=NC(C)CS2)c2ccc(Cl)cc2)cc1 (stereo not drawn)	inactive
O=C(C1CCN(S(=O)(=O)c2ccc(Br)s2)CC1)N1CCN(c2ccccc2)CC1	inactive
CC(=O)N1N=C(c2ccncc2)OC1(Cc1ccccc1)Cc1ccccc1	11.7 µM (active)
COc1cc(/C(=C/c2ccccc2)c2ccccc2)c2c(c1)oc1ccccc12	13.1 µM (active)
COc1cc(CC(=O)N2CCC(n3nccc3NC(=O)C3CC3)CC2)cc(OC)c1OC	inactive
COc1ccc(N(CC(=O)NCCSCc2cccc(Cl)c2)S(C)(=O)=O)cc1	inactive
COCCn1c(SCC(=O)Nc2nc(C)cs2)nnc1C(C)C	inactive
COC(=O)C1=CN(c2ccc(F)c(F)c2)C=C(C(=O)OC)C1c1ccc([N+](=O)[O-])cc1	inactive
CSc1nc2ccc(S(=O)(=O)N3CCc4ccccc43)cc2s1	inactive
Brc1ccccc1/C=N/Nc1nc2ccccc2o1	inactive
N#CC1=C(N)OC2=C(C(=O)CCC2)C1C1CC=CCC1 (stereo not drawn)	inactive
